# Shown are actives, neighbours in structure and some others; about 0.92% of the full set was active somewhere.
# FadD28 FP inh: inhibitors of FadD28 bisubstrate probe binding, primary screen, biochemical, fluorescence polarization, single point | Mycobacterium tuberculosis FadD28 fatty-acid-AMP ligase | inhibition, % at 12.5 µM | 360,000 compounds, 0.22% hits; in the data active = inhibition above about 8.5%, passing the limit was not always enough; inconclusive = no clear call, values can overlap the other calls
# Rv3671c inh: Rv3671c serine protease inhibitors, primary screen, biochemical, fluorescence polarization, M. tuberculosis H37Rv. 320,000 compounds, 0.048% hits. inhibition, % at 5.96 µM; in the data active = inhibition above about 38%;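 also: extracellular domain of Rv3671c used as enzyme; 0% = enzyme with DMSO and 100% = no enzyme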
# Target sequence (P9WHR9 whole entry, looked up, the tested form may be a part): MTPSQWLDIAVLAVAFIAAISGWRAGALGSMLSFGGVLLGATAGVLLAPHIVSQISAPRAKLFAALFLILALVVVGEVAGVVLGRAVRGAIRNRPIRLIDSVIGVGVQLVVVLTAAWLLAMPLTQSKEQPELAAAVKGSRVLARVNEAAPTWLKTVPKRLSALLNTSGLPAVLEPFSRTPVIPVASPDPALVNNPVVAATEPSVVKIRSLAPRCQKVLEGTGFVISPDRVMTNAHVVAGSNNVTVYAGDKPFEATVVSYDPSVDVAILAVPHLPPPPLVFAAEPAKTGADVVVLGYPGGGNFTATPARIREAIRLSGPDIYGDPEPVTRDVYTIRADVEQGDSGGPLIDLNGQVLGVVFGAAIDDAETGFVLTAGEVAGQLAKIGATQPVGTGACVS
# RecA splice inh: Mtb RecA intein splicing inhibitors, primary screen, biochemical, fluorescence, HTS; Protein RecA (Mycobacterium tuberculosis (strain ATCC 25618 / H37Rv)), P9WHJ3; cell-free RecA intein splicing; inhibition, % (no concentration beside the values); 290,000 compounds, 0.75% hits; AID 2221, 2009; in the data active = inhibition above about 30%; inconclusive = no clear call, values can overlap the other calls;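 also: 0% = vehicle wells and 100% = reference inhibitor control wells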
# Mtb hypoxia rep: PubChem AID 1159583; fluorescence inhibition, % (no concentration beside the values); M. tuberculosis hypoxia-regulated fluorescent reporter, fluorescence; 300,000 compounds, 0.1% hits; in the data active = fluorescence inhibition mostly above about 23%, no sharp cut-off; inactive = mostly below about 17%
# UGM FP inh: M. tuberculosis UGM enzyme inhibitors, primary screen, biochemical, fluorescence polarization, single point | 320,000 compounds, 0.06% hits | inhibition, % at 10 µM | purified UGM, fluorescence polarization probe displacement | UDP-galactopyranose mutase (Mycobacterium tuberculosis (strain ATCC 25618 / H37Rv)), … | AID 504406, 2011; in the data active = inhibition above about 10%, passing the limit was not always enough; inconclusive = no clear call, values can overlap the other calls
# GFP chromophore: counter-screen: blocks GFP chromophore formation, dose response, counter-screen, biochemical, fluorescence, homogeneous. shares compounds with RecA splice inh. cell-free GFP chromophore formation. EC50, µM. 2,100 compounds, 83% hits. AID 434968, 2010; call rule not given here
# An asterisk follows results filed as active; ? = inconclusive; . = no result shown.
SMILES,FadD28 FP inh,Rv3671c inh,RecA splice inh,Mtb hypoxia rep,UGM FP inh,GFP chromophore
COC(=O)C1=C(C)NC(C)=C(C(=O)OC)C1c1ccc(OC(=O)c2ccco2)cc1,1,3,1,10,0,.
Cc1ccc(SCc2[nH]nc3c2C(c2ccco2)C(C#N)=C(N)O3)cc1 (stereo not given),-2,0,73*,6,1,25*
CC1=NN(Cc2ccccc2)C(=O)C1C(c1ccncc1)C(C#N)C#N (stereo not given),0,5,68*,5,-2,18*
CCN1Cc2c(/C=C/c3ccccc3)nc3ccc(OC)cc3c2N(c2cccc(Cl)c2)C1,-5,-44,34*,.,4,23*
CS(=O)(=O)Nc1ccc(-c2cc(C=C3SC(N)=NC3=O)c[nH]c2=O)cc1,.,.,.,-3,.,.
O=c1c2ccccc2ncn1N=Cc1ccccc1,.,.,.,3,.,.
CC1=NN(c2ccccc2)C(=O)/C1=C\c1cc(C)n(-c2cccnc2)c1C,-2,-6,33*,1,-2,31*
O=c1cc(-c2ccccc2)[nH]n1-c1ccc([N+](=O)[O-])cc1,-3,-11,46*,-1,-4,30*
Cc1c(Cl)c([N+](=O)[O-])nn1Cc1ccc(C(=O)NN=Cc2ccccn2)o1,.,.,.,0,.,.
CC(=O)NC(c1ccccc1)c1cccnc1 (stereo not given),-1,3,-2,3,0,.
Cc1cccc(Cn2nnc3c2C(=O)c2ccccc2C3=O)c1,-1,-1,37*,9,4,9.9*
COc1cc(-c2noc(C)c2C=Cc2ccc(OC(C)=O)cc2)cc(OC)c1OC,.,.,.,-2,.,.
CCCc1nn(C)c2c1C(c1cccnc1)C(C#N)=C(N)O2 (stereo not given),1,-6,60*,9,-2,24*
COCc1cc(C)nc(OCC(=O)NN=Cc2ccc(-c3cccc([N+](=O)[O-])c3)o2)c1C#N,.,.,.,2,.,.
O=C(Nc1nc(-c2ccccc2)cs1)c1ccccc1NS(=O)(=O)c1ccc(F)cc1,2,-49,35*,12,0,28*
O=S(=O)(Nc1cc(Sc2ncn[nH]2)c(O)c2ccccc12)c1ccccc1,-1,.,.,-7,.,.
Cc1cc(/C=C2/NC(=O)N(c3ccccc3)C2=O)c(C)n1-c1cccnc1,-3,-6,-2,.,2,.
O=C(C=Cc1ccc([N+](=O)[O-])cc1)NC1CC2CCC1C2 (stereo not given),.,.,.,5,.,.
CCN1CCN(c2c(Cl)cccc2NC(=O)c2ccc3c(c2)OCCO3)CC1,-4,1,31*,11,2,>38
COC(=O)C1=C(c2cc3ccccc3s2)CC2CCC1N2C(=O)NCc1cccc2ccccc12 (stereo not given),.,.,.,20,.,.
COc1ccc(-c2[nH]nc3c2C(c2ccoc2)C(C#N)=C(N)O3)cc1 (stereo not given),-2,-13,87*,8,0,4.7*
CCOC(=O)C1=C(C)n2c(s/c(=C/c3cccc([N+](=O)[O-])c3)c2=O)=NC1c1ccc(O)c(OC)c1 (stereo not given),2,8,35*,.,3,36*
Cc1ccccc1CS(=O)(=O)c1ncc(Cl)c(C(=O)Nc2ccc(F)cc2)n1,-3,-16,34*,2,1,8.6*
Cc1nc(COC(=O)c2cc(O)c3ccccc3c2O)cs1,0,.,56*,14,.,6.2*
CCOc1cc(/C=C2/C(=O)NN(c3cccc(Cl)c3)C2=O)ccc1O,3,0,2,-1,2,.
SMILES,FadD28 FP inh,Rv3671c inh,RecA splice inh,Mtb hypoxia rep,UGM FP inh,GFP chromophore
Cc1ccccc1-c1nc(CN(C)C(C)c2ccon2)c(C)o1 (stereo not given),-4,6,39*,7,4,13*
COC(=O)c1c(NC(=O)/C=C/C(=O)O)sc(Cc2ccccc2)c1C,-5,1,51*,5,-1,24*
CC1=CC(C)(C)N2C(=O)C(=Nc3ccc(O)cc3)c3cccc1c32,-1,-30,39*,12,-1,>38
COc1ccc(C=NNC(=O)CC(=O)NCCc2ccccc2)cc1OC,.,.,.,3,.,.
O=[N+]([O-])c1cncc([N+](=O)[O-])c1Nc1cccc(O)c1,-4,5,46*,.,2,16*
CCOC(=O)c1nnn(-c2nonc2-n2cccc2)c1CCl,0,3,70*,4,-1,12*
Cc1[nH]nc2c1C(c1cccs1)C(C#N)=C(N)O2 (stereo not given),0,-3,54*,-3,-1,34*
COc1ccc(C=N/N=C2/NC(=O)C(c3ccccc3)S2)c(OC)c1 (stereo not given),.,.,.,5,.,.
CCOC(=O)C1=C(NC(=S)NC(=O)c2ccccc2)c2ccccc2CC1(C)CC (stereo not given),-1,-2,7,-3,1,.
CCN(CC)c1ccc2c(c1)CCCN2,.,-19,33*,.,0,>38
Cn1c(-c2ccccc2)c(CCO)c2ccccc21,-2,-5,1,4,2,.
c1cc2cn[nH]c2cc1NC1CCCCCC1,0,-23,89*,8,1,16*
CC1=NNC(=O)/C1=C\c1cn(-c2ccccc2)nc1-c1ccccc1,-4,-6,97*,11,-1,1.8*
CCOC(=O)C1=CN2CCCCC2CC1=O (stereo not given),.,.,.,12,.,.
C#CCNC(=O)C1=CC(c2ccc(C#C)cc2)CC(OCCCCO)O1 (stereo not given),.,.,.,9,.,.
CCN(c1ccc(C(=O)CN2C(=O)NC3(CCOc4ccccc43)C2=O)cc1)S(C)(=O)=O (stereo not given),-3,-1,.,11,-1,.
O=C1C(C2=C(O)c3ccccc3C2=O)=Nc2ccccc21,1,-10,47*,12,1,1.8*
NCCCCC(NC(=O)C1CCNCC1)c1nnc(C(N)CO)o1 (stereo not given),.,.,.,12,.,.
CCC1=C2CCC3C(=O)N(CC(=O)OC)C(=O)C3C2[C@@]2(C)C(=NCC(=O)OC)OC(=O)N2C1=O (stereo not given in full),.,.,.,10,.,.
O=S(=O)(Oc1ccccc1C=Nn1cnnc1)c1ccccc1,.,.,.,1,.,.
COc1cc(OC)cc(C(=O)NN=Cc2ccc(OC)c(COc3ccc(F)cc3)c2)c1,.,.,.,-7,.,.

# Compound activity deposited in PubChem by several laboratories.
